SMILES strings stand for the structures. Among all 330,000 compounds or so, about 5,800 (1.8%) were called active. No stated cut-off is given here; in the data, active means inhibition mostly above about 38% (no sharp cut-off); inactive means mostly below about 40%. What follows is part of a selection rich in actives, with near analogues and random picks from the rest.

Sequence of Orexin/Hypocretin receptor type 1 (Homo sapiens) (O43613 whole entry, looked up): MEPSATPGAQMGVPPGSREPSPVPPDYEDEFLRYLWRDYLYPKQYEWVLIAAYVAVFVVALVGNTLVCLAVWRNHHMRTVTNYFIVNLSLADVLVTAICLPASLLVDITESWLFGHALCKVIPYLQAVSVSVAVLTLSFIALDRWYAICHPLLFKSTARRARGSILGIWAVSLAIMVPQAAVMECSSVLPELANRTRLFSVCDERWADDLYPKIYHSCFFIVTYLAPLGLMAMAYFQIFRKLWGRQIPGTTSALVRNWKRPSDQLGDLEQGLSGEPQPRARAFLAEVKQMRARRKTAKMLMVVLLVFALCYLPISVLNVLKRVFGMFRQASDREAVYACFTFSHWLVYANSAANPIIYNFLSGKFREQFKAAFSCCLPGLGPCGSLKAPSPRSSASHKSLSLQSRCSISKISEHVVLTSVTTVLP

This assay concerns the target Orexin/Hypocretin receptor type 1 (Homo sapiens) (UniProt O43613). Briefly: blocks the human orexin 1 receptor (AID 485270).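 Further: 0% = agonist challenge alone and 100% = reference antagonist.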 The settings on record: OX1R-expressing cells, FRET antagonist read-out; at 6.6 µM; hits give high values.
As a reminder, the inhibition is the change of the read-out against control, counted positive when it falls. `CC1CCN(c2oc(-c3ccccc3F)nc2C#N)CC1`: the inhibition is 9.88% (inactive).
On to `CN1C(=O)/C(=C\c2cc(Br)cs2)c2ccccc21`, for which the inhibition was 63.8% (active).
Next, `CNC(=O)CN1C(=O)NC(c2ccccc2)(c2ccccc2)C1=O`: 27% (inactive).
`O=C(CCCCCN1C(=O)c2cccc3cccc(c23)C1=O)NCc1ccco1`: the inhibition is 9.93% (inactive).
Next, `COc1cc(/C=C/C(=O)OCC(=O)c2ccccc2)cc(OC)c1OC`: 7.01% (inactive); `Fc1ccc(-n2c(Cc3ccccc3)nnc2SCc2nc(-c3ccc(Cl)cc3)no2)cc1`: 35% (active).
As to `CC(=O)c1c(C)[nH]c(C(=O)COC(=O)c2cccs2)c1C`, the inhibition was 15% (inactive).
Next, `CC1CCCCC1NC(=O)CCS(=O)(=O)c1ccc2c(c1)NC(=O)CO2` (stereo unspecified): -0.2% (inactive); `Cc1ccc(S(=O)(=O)N2CCCCC2)cc1NC(=O)CCNC(=O)c1ccccc1`: 2.26% (inactive).
As for `Cc1ccc(-n2nc3ccc(NC(=O)/C=C/c4ccco4)cc3n2)cc1C`, the inhibition is 21.4% (inactive).
The value for `CC(C)c1ccc(C(=O)OC2CCOC2=O)cc1` (stereo unspecified) was 27.2% (inactive); that for `CN=C1C=C/C(=N/N=c2\ccn(O)cc2C)C=C1C` was 58.6% (active); that for `COc1cc(OC)cc(-c2cc3ccc(F)cc3cn2)c1` was 18.6% (inactive).
The value for `COc1ccc2sc(-c3ccc(S(C)(=O)=O)cc3)c(C#Cc3cncn3C)c2c1` was 6.52% (inactive); that for `CCc1cccc2c(=O)c(C(=O)NCCCOC)c[nH]c12` was 21.4% (inactive).
`O=C(N/N=C/c1ccc([N+](=O)[O-])cc1)C(=O)N1CCCC1`: the inhibition was 45.8% (active).
The value for `COc1ccc(OC)c2sc(NC(=O)C3COc4ccccc4O3)nc12` (stereo unspecified) was 14.5% (inactive); that for `CN(Cc1ccc(F)cc1)C(=O)CN1C(=O)c2ccccc2S1(=O)=O` was 13.1% (inactive); that for `CC(=O)c1ccc(NC(=O)C2CCCN2S(=O)(=O)c2cccs2)cc1` (stereo unspecified) was 12% (inactive).
Next, `COc1ccc(NC(=O)c2ccccc2[N+](=O)[O-])cc1OC`: 10.8% (inactive).
`Cc1noc(C)c1NC(=O)Nc1cccc2c1O[C@H](CN(C)S(=O)(=O)c1c(C)noc1C)[C@@H](C)CN([C@H](C)CO)C2=O`: the inhibition is -0.11% (inactive).
Next, `S=C(NC1CCCCC1)NN1CCOCC1`: 18.3% (inactive); `Cc1nc(N2CCOCC2)nc2c1CCCC2`: 5.29% (inactive).
Turning to `CSCCC1NC(=O)N(CC(=O)Nc2cccc(S(=O)(=O)N3CCCCCC3)c2)C1=O` (stereo unspecified), the inhibition is 12.6% (inactive).
The value for `CCC(CO)Oc1cc(NC(=O)c2cccc3ccccc23)c2ncn(C(C)C)c2c1` (stereo unspecified) was 12.5% (inactive); that for `C[C@@H]1CN([C@H](C)CO)C(=O)c2cc(NC(=O)NC3CCCCC3)ccc2O[C@H]1CN(C)S(C)(=O)=O` was 0.78% (inactive); that for `O=C(Nc1cccnc1)c1ccc(Cl)cc1[N+](=O)[O-]` was 22.6% (inactive).
The value for `O=C1c2ccccc2[C@@H]2C[C@@H](O)[C@H](Nc3ccccc3Cl)CCN12` was 7.11% (inactive); that for `CSc1ccccc1OCc1cc(C(=O)N(C)CCc2c(C)n[nH]c2C)no1` was 43.7% (active); that for `O=C(O)c1ccc(NS(=O)(=O)c2cccc3nsnc23)cc1` was 27.3% (inactive).
As for `O=C(CC1CCCCC1)NCc1ccccc1`, the inhibition was 7.66% (inactive).
Regarding `NS(=O)(=O)c1ccc(CNC(=S)NC(=O)c2ccco2)cc1`, the inhibition was 4.56% (inactive).
The value for `CC(C)OCCCNc1ncnc2c1[nH]c1ccc(F)cc12` was 64.8% (active).
The value for `COc1ccc(Cc2nnc(SCC(=O)Nc3ccc(C)c(Cl)c3)[nH]c2=O)cc1` was 27% (inactive); that for `CN1CCN(/N=C2/C(=O)Nc3ccc([N+](=O)[O-])cc32)CC1` was 72.6% (inactive); that for `CCC(C)c1ccc(NC(=O)COC(=O)C2CCCC2)cc1` (stereo unspecified) was 5.25% (inactive).
Next, `CC(=O)N(O)CCCCCNC(=O)CCC(=O)N(O)CCCCCNC(=O)CCC(=O)N(O)CCCCCNC(=O)CCC(=O)O`: 3.94% (inactive); `O=C(CCCN1C(=O)c2cccc3cccc(c23)C1=O)N1CCN(Cc2ccc3c(c2)OCO3)CC1`: 52.3% (inactive).
Regarding `Cc1cc(NC(=O)COC(=O)/C=C/c2ccc(C)o2)no1`, the inhibition is 1.38% (inactive).
For `CC1CCCCC1NC(=O)Cn1cnc2c1c(=O)n(C)c(=O)n2C` (stereo unspecified), the inhibition was 4.33% (inactive).
`COc1ccc(C(=O)NCCc2ccc(S(N)(=O)=O)cc2)cc1OC`: the inhibition was 17.6% (inactive).
Next, `COc1ccc(-c2nnc(NC(=O)CS(=O)(=O)c3ccc(Cl)cc3)o2)c(OC)c1`: 47.9% (active); `O=C1CCC/C=C/C[C@@H](CC(=O)N(CCO)Cc2ccccc2)C(=O)NC[C@H](c2ccccc2)O1`: 2.58% (inactive); `COc1ccc(Cl)cc1NC(=O)COC(=O)c1ccc(Br)o1`: 5.94% (inactive).
The value for `O=C(N/N=C/c1cc(Cl)cc([N+](=O)[O-])c1O)C(O)(c1ccccc1)c1ccccc1` was 54.6% (active).
On to `COc1cc(SC#N)ccc1N=Cc1c(C)[nH]n(-c2ccc(C)cc2)c1=O`, for which the inhibition was 14.1% (inactive).
In the case of `C=CC1=C(C(=O)O)N2C(=O)[C@@H](NC(=O)/C(=N\OCC(=O)O)c3csc(N)n3)[C@H]2SC1`, the inhibition was 9.76% (inactive).
The value for `Cc1ccc(S(=O)(=O)N2[C@@H](c3ccccc3F)C(C(=O)O)=CC[C@H]2c2ccc(Cl)cc2)cc1` was 64.8% (active); that for `CCOC(=O)CSc1ccccn1` was 2.08% (inactive); that for `CCN(C(=O)COC(=O)c1sccc1C)c1c(N)n(Cc2ccccc2)c(=O)[nH]c1=O` was 21.4% (inactive).
As for `CCCCNC(=O)CN1C(=O)NC(Cc2ccccc2)(Cc2ccccc2)C1=O`, the inhibition is 28.3% (inactive).
The value for `COc1cc(/C=C/C(=O)Nc2ccc(OC)c(S(=O)(=O)N3CCOCC3)c2)ccc1OCC#N` was 6.14% (inactive).
Next, `COc1ccc(OC)c(NC(=O)CN(C)CCOc2ccc(Br)cc2)c1`: 38.8% (active); `COc1ccc(-c2csc3nc(-c4ccccc4F)oc(=O)c23)cc1OC`: 46.9% (active); `O=C(Cc1ccccc1)NNS(=O)(=O)c1ccc([N+](=O)[O-])cc1`: 42% (inactive).
Next, `CCOC(=O)C1=C(C)N(C[C@@H]2CC[C@@H](Cc3ccc(-c4ccccc4)cc3)O2)C(=O)NC1c1ccc([N+](=O)[O-])cc1` (stereo partly specified): 5.68% (inactive); `COc1cccc(CNC(=O)CN2C(=O)NC(Cc3ccccc3)(c3ccccc3)C2=O)c1` (stereo unspecified): 40.8% (active); `Cc1c(C(=O)N2CC(C)OC(C)C2)sc2nc(-c3ccccc3)cn12` (stereo unspecified): 19.5% (inactive).
Take `COc1cccc(/C=N/Nc2ncc(C(F)(F)F)cc2Cl)c1O`: the inhibition was 9.55% (inactive).
Next, `COc1ccccc1N(CCOc1ccccc1)S(=O)(=O)c1ccccc1`: 26.3% (inactive); `COc1ccc2oc(=O)c(C(=O)NCc3ccccn3)cc2c1`: 95.3% (active).
The value for `CCOC(=O)CSc1nc(C)cc2c1C(=O)OC2` was 5.73% (inactive); that for `Cc1ccc(OCC(=O)Nc2ccccc2C(=O)NC2CC2)cc1` was 7.7% (inactive); that for `COc1ccc(C(=O)NCC(=O)N/N=C/c2ccc([N+](=O)[O-])s2)cc1OC` was 44% (inactive).
The value for `CCCN(CC1CC1)C(=O)COC(=O)c1ccc(C)cc1O` was 10.6% (inactive); that for `CCNC(=S)N1CCN(S(=O)(=O)c2ccc(Cl)s2)CC1` was 13.3% (inactive).
For `CCN(CC(=O)NCc1ccc(F)cc1)S(=O)(=O)c1ccc(Cl)s1`, the inhibition was 6.16% (inactive).
The value for `CCCNC(=O)C1CC(=O)N(c2ccc(OCC(=O)Nc3cccc(C)c3C)cc2)C1` (stereo unspecified) was 7.42% (inactive); that for `CC1CCCCC1NCC(=O)Nc1ccccc1C(=O)Nc1ccccc1` (stereo unspecified) was 7.92% (inactive); that for `Cc1ccc(C(=O)NNC(=O)CSc2nnc3ccccn23)cc1` was 0.4% (inactive).
As to `COc1cccc(CC2(CO)CCCN(Cc3nc(-c4cccs4)oc3C)C2)c1` (stereo unspecified), the inhibition was 45% (active).
On to `CCC(CO)Oc1cc(NC(=O)c2ccc(Cl)cc2)c2ncn(C(C)C)c2c1` (stereo unspecified), for which the inhibition is 0.25% (inactive).
The value for `NC[C@H](Cc1ccccc1)NCCc1cc(C(F)(F)F)cc(C(F)(F)F)c1` was 4.07% (inactive); that for `COc1ccccc1C(=O)NCC(=O)OCC(=O)NNC(=O)c1ccc(Br)cc1` was 2.31% (inactive); that for `Cc1cc(C)cc(NC(=O)C2CCCN2S(=O)(=O)c2cccc3cccnc23)c1` (stereo unspecified) was 89.3% (active).
Next, `Cc1ccc(Br)c(NS(=O)(=O)c2cccc(C(=O)N3CCNC(=O)C3)c2)c1`: 3.06% (inactive); `Cc1ccc(S(=O)(=O)N2CCN(c3ncnc4ccccc34)CC2)cc1`: 25.9% (inactive); `O=C(N/N=C/c1c[nH]c2ccccc12)c1ccccc1O`: -0.06% (inactive).
The value for `Cn1c(N)c(C(=O)COC(=O)c2cnc(Cl)c(Cl)c2)c(=O)n(C)c1=O` was 6.46% (inactive).
Regarding `O=C1C(=O)N(CCN2CCOCC2)C(c2ccccn2)/C1=C(/O)c1ccc(Cl)cc1` (stereo unspecified), the inhibition is 55.2% (active).
Next, `C/C=C/c1ccc(OCC(=O)NNC(=O)CN(C)S(=O)(=O)c2ccc(C)cc2)c(OC)c1`: 0.57% (inactive); `COc1ccc(NC(=O)CS(=O)(=O)c2ccccc2)cc1`: -4.46% (inactive).
The value for `CC[n+]1cc(C)ccc1/C=C/c1ccc(N(C)C)cc1` was 52.2% (active); that for `Cc1cc(/C=N/NC(=O)c2cccnc2)c(C)n1CC(C)C` was 3.61% (inactive).
The value for `COC(=O)c1ccc(C)c(NC(=O)Cn2c(C)csc2=O)c1` was 2.56% (inactive); that for `C[C@@H](CN1CCC[C@H]1CN1C(N)=NC[C@@H]1Cc1ccccc1)N1C[C@@H](Cc2ccccc2)N(CCCC2CCCC2)C1=N` was 11.4% (inactive).

Values taken from PubChem BioAssay AID485270 (The Scripps Research Institute Molecular Screening Center, 2010).
